Structures are written as SMILES.

Common to all, as to format: functional
The subject of test [1] is Plasmodium falciparum. Put plainly: GSK_TCMDC: Inhibition of Plasmodium falciparum 3D7 in whole red blood cells, using parasite LDH activity as an index of growth. Test compounds present at 2uM.
Test [2] has as its system Plasmodium falciparum. The test can be described thus: GSK_TCMDC: Inhibition of Plasmodium falciparum Dd2 in whole red blood cells, using parasite LDH activity as an index of growth. Test compounds present at 2uM.
Another test deals with HepG2. Put plainly: GSK_TCMDC: Percent inhibition of human HepG2 cell line. Test compounds present at 10uM.

Take `O=C(Nc1ccc(-c2nc3ccccc3[nH]2)cc1)c1ccc(N2CCOCC2)c([N+](=O)[O-])c1`: the Inhibition (as a rule, the drop in the measured response relative to a control, in per cent) with Plasmodium falciparum [1] stood at 100%; in the test on Plasmodium falciparum [2] it was 28%; with HepG2 it was 47%.
On the same counts, the results for `CC(C)C[C@@H](/C=N/N1CCNC1=O)NC(=O)[C@H](CC(C)C)NC(=O)c1ccc(OCCN2CCOCC2)cc1` are 97%, 89% and 21%.
On the same counts, the results for `Cc1cccc2nc(-c3ccc(-c4cccc(CN5CCN(c6ccncc6)CC5)c4)s3)[nH]c12.O=C(O)C(F)(F)F` are 100%, 99% and 48%.
For `O=C(Nc1cc(Cl)cc(Cl)c1)c1cc(Cl)c(=O)n(Cc2ccc(Cl)cc2)c1`, in that order: 89%, 57% and 7%.
As for `N#Cc1ccc(N(CCOC(=O)c2ccc(Br)s2)Cc2ccccc2C(F)(F)F)cc1C(F)(F)F`, the Inhibition in the test on Plasmodium falciparum [1] is 82%; in the test with Plasmodium falciparum [2], 48%; in the test on HepG2, 8%.
For `COc1ccc(Cn2c(SCc3ccc(C)cc3)nc3cc(OC)c(OC)cc3c2=N)cc1Cl`, in that order: 92%, 7% and 50%.
As to `Br.CC=CCON1C(=N)NC(=N)NC1(C)C`, the Inhibition came out at 94% with Plasmodium falciparum [1], 1% in the test on Plasmodium falciparum [2] and 57% in the test with HepG2.
On the same counts, the results for `O=C(/C=C/c1ccc(C(F)(F)F)cc1)N1CCc2cc3nccc(N4CCN5CCC[C@H]5C4)c3cc21` are 86%, 21% and 0%.
For `CN(c1ccc(NC(=O)Nc2cc(C(C)(C)C)on2)cc1)c1ccnc(NCCN2CCOCC2)n1.O=C(O)C(F)(F)F`, the Inhibition in the test with Plasmodium falciparum [1] turned out to be 95%; in the test on Plasmodium falciparum [2], 18%; with HepG2, 51%.
For `Cc1[nH]c(C)c(-c2ccc(-c3ccc(Cl)cc3)nc2)c(=O)c1Br`, in that order: 97%, 96% and 21%.
For `Cc1[nH]c2ccccc2c1C1CCN(CCCCNC(=O)c2ccc(-c3ccc(C#N)cc3)cc2)CC1`, in that order: 100%, 97% and 19%.
`Cc1cc(NCc2ccccc2)nc2cc(O)ccc12`: the Inhibition is on record as 98% in the test on Plasmodium falciparum [1], 80% with Plasmodium falciparum [2] and 0% with HepG2.
For `Cc1cc(N2CCNCC2)c2cc(NC(=O)Nc3ccc(Cl)c(Cl)c3)ccc2n1.Cl`, in that order: 100%, 86% and 23%.
For `O=C(NCCN1CCN(S(=O)(=O)c2ccc(OC3CCNCC3)c(Br)c2)CC1)c1ccc(Cl)c(Cl)c1.O=C(O)C(F)(F)F`, in that order: 89%, 0% and 1%.
On the same counts, the results for `Cl.c1ccc(Oc2ccc(Nc3ccnc4c(-c5ccccn5)cccc34)cc2)cc1` are 100%, 58% and 31%.
As for `CC(C)(C)c1ccc(NC(=O)c2cccc(CN3CCCN(Cc4cccc(Cl)c4)CC3)c2)cc1.O=C(O)C(F)(F)F`, the Inhibition in the test on Plasmodium falciparum [1] is recorded as 85%; with Plasmodium falciparum [2], 30%; with HepG2 it was 61%.
On the same counts, the results for `Cl.O=S(=O)(c1ccc(OCc2ccc(Cl)cc2)cc1)c1cc2c(c(-c3ccc(F)cc3)c1)CCN(CC1CC1)CC2` are 84%, 14% and 0%.
On the same counts, the results for `CCn1c(-c2nonc2N)nc2cnc(Oc3cccc(NC(=O)c4ccc(OCCN5CCCCC5)cc4)c3)cc21` are 98%, 7% and 16%.
For `CNC(=O)C1Cc2c([nH]c3cc(Br)ccc23)C2(CCN(CCc3ccccc3)CC2)N1` (configuration not stated), in that order: 100%, 31% and 10%.
On to `COc1cc2nc(N3CCC(CNC(=O)c4ccc(-c5ccc(C(=O)N(C)C)cc5)c(OCCO)c4)CC3)nc(N)c2cc1OC`, for which the Inhibition in the test with Plasmodium falciparum [1] came out at 96%; in the test with Plasmodium falciparum [2], 18%; with HepG2 it was 10%.
As for `CCn1c(=O)c(C(=O)Nc2cc(Cl)c(OC)cc2OC)nc2ccccc21`, the Inhibition with Plasmodium falciparum [1] worked out at 86%; in the test on Plasmodium falciparum [2], 84%; in the test with HepG2, 19%.
As for `Cc1cc(C)c(C(=O)Nc2n[nH]c3nnc(-c4cccc(F)c4F)cc23)c(C)c1`, the Inhibition in the test on Plasmodium falciparum [1] amounted to 90%; with Plasmodium falciparum [2] it was 0%; in the test with HepG2, 0%.
For the molecule `COc1ccc(Nc2nc(=Nc3ccccc3)nc(NN=Cc3cc(Cl)ccc3O)[nH]2)cc1`, the figures for the Inhibition with Plasmodium falciparum [1], with Plasmodium falciparum [2] and in the test with HepG2 were 100%, 10% and 55%, respectively.
As for `Cl.NC1=NC(Cc2ccccc2)N(c2ccc(Cl)cc2)C(N)=N1` (configuration not stated), the Inhibition in the test with Plasmodium falciparum [1] came out at 93%; in the test on Plasmodium falciparum [2], 4%; in the test on HepG2, 21%.
On the same counts, the results for `CCN(CC)CCN(Cc1ccc(-c2ccc(C(F)(F)F)cc2)cc1)C(=O)Cn1c(CCc2ccc(F)c(F)c2F)nc(=O)c2cccnc21.O=C(O)C(O)C(O)C(=O)O` are 89%, 20% and 29%.
On the same counts, the results for `N#Cc1ccc(-c2ccc(OCC(O)CN3CCCN(C(=O)C(c4ccc5c(c4)OCO5)N4CCN(C/C=C/c5ccccc5)CC4)CC3)cc2)cc1` (configuration not stated) are 99%, 77% and 25%.
`CN1CCN(CCCN(Cc2csc(-c3ccc(CNCc4ccccc4)cc3)n2)C(=O)c2cc(F)cc(F)c2)CC1.O=C(O)C(F)(F)F`: the Inhibition is given as 97% with Plasmodium falciparum [1], 53% in the test on Plasmodium falciparum [2] and 60% with HepG2.
For `N#Cc1ccc(CN2CCCN(Cc3cccc(NC(=O)c4cc5ccccc5s4)c3)CC2)cc1.O=C(O)C(F)(F)F`, in that order: 97%, 36% and 31%.
For `CCOC(=O)N/N=C/[C@H](CCc1ccccc1)NC(=O)[C@H](CC(C)C)NC(=O)c1cc2cccc(OC)c2o1`, in that order: 84%, 58% and 3%.
Regarding `COc1ccc(NC(=O)/C=C/c2ccc(-c3ccc(-c4noc(C)n4)cc3)cc2)cc1OCCN(C)C.O=C(O)C(=O)O`, the figures for the Inhibition with Plasmodium falciparum [1], with Plasmodium falciparum [2] and in the test on HepG2 were 81%, 31% and 14%, respectively.
For `O=C(Nc1ccccc1)Nc1cccc(-c2nn3c(OCCN4CCCC4)cccc3c2-c2ccncc2)c1`, in that order: 100%, 98% and 30%.
In the case of `O=S(=O)(c1cc(Cl)sc1Cl)N(CCC(O)(C(F)(F)F)C(F)(F)F)Cc1cccc(O)c1`, the values for the Inhibition in the test with Plasmodium falciparum [1], in the test with Plasmodium falciparum [2] and in the test with HepG2 were 98%, 97% and 0%, respectively.
On the same counts, the results for `C=CCc1cccc(CN2CCC(c3cc(O)nc(-c4ccccn4)n3)CC2)c1O` are 91%, 75% and 46%.
For `CNCCNCc1cccc(-c2ccc(-c3nc4cccc(C)c4[nH]3)cc2)c1.O=C(O)C(F)(F)F`, in that order: 98%, 21% and 17%.
On to `CC(C)c1ccc(NC(=O)N[C@H]2CCN(CCCCCNC(=O)/C=C/c3ccc(Cl)c(Cl)c3)C2)cc1`, for which the Inhibition is reported as 100% in the test on Plasmodium falciparum [1], 14% in the test with Plasmodium falciparum [2] and 56% in the test with HepG2.
On the same counts, the results for `NC(=O)COc1cccc2c1CCN(CCN1CCC(NC(=O)c3ccc(-c4ccc(Cl)cc4)cc3)CC1)C2` are 92%, 6% and 44%.
On to `O=C(Nc1cccc(CN2CCCN(Cc3ncc[nH]3)CC2)c1)c1ccc(-c2ccccc2)cc1.O=C(O)C(F)(F)F`, for which the Inhibition with Plasmodium falciparum [1] turned out to be 100%; in the test with Plasmodium falciparum [2], 56%; with HepG2, 23%.
On the same counts, the results for `O=S(=O)(c1cccc(Cl)c1F)N(CCC(O)(C(F)(F)F)C(F)(F)F)Cc1cccc(O)c1` are 100%, 86% and 0%.
On the same counts, the results for `Cc1ccc(O)c(-c2cc(C(=O)Nc3ccc(S(=O)(=O)N4CCCCCC4)cc3)[nH]n2)c1` are 100%, 80% and 25%.
For `Cc1cccc2nc(-c3ccc(-c4ccc(NC(=O)NCc5cccc(F)c5)cc4)cc3)[nH]c12`, in that order: 97%, 12% and 46%.
`COC(=O)C1(NC(=O)c2ccc(-n3nc(C)c(-c4ccccc4)c3N)cc2)CCCC1`: the Inhibition amounted to 96% with Plasmodium falciparum [1], 81% in the test with Plasmodium falciparum [2] and 9% in the test on HepG2.
On the same counts, the results for `Cl.O=C(Nc1ccc2c(c1)CNCC2)c1ccc(-c2ccc(Cl)cc2)cc1` are 96%, 28% and 52%.
For `COC(=O)C(NC(=O)c1ccc(-c2ccc(-c3nc4ccccc4[nH]3)s2)cc1)c1ccc(O)cc1` (configuration not stated), in that order: 83%, 49% and 99%.
For `CC(C)N1CCN(CCCCNc2c3ccccc3nc3ccccc23)CC1.Cl`, in that order: 100%, 0% and 38%.

The values are drawn from ChEMBL document CHEMBL1157539, “Thousands of chemical starting points for antimalarial lead identification” (Nature, 2010).
